Screening data deposited in PubChem BioAssay by National Center for Advancing Translational Sciences (NCATS).
This is a sample that favours compounds with a hit; in the whole collection about 7.4% have one here.
ELG1 genotox: inducers of genotoxicity in HEK293T ELG1-luciferase cells | HEK293T ELG1-luciferase reporter, luminescence, 16 h | Potency, µM (doses to about 46 µM), usual class: activators | actives 1.3% (n = 330,000) | AID 504466; also: nearly all actives have a fitted effect of over 60% in size
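Cells (2,000/well) expressing the ELG1-luciferase fusion are dosed by pin tool and kept 16 hr at 37 °C, 5% CO2. Signal comes from ONE-Glo luciferase reagent after 30 min at room temperature.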
FLuc modulator: firefly luciferase modulation, counter-screen for miR-21 project; P08659; purified FLuc, Km substrates, luminescence inhibition; Potency, µM (top dose mostly 57.5 µM), actives largely listed as inhibitors; actives 6.9% (n = 360,000); AID 588342; also: nearly all actives have a fitted effect of over 55% in size
Target sequence (P08659 whole entry, looked up): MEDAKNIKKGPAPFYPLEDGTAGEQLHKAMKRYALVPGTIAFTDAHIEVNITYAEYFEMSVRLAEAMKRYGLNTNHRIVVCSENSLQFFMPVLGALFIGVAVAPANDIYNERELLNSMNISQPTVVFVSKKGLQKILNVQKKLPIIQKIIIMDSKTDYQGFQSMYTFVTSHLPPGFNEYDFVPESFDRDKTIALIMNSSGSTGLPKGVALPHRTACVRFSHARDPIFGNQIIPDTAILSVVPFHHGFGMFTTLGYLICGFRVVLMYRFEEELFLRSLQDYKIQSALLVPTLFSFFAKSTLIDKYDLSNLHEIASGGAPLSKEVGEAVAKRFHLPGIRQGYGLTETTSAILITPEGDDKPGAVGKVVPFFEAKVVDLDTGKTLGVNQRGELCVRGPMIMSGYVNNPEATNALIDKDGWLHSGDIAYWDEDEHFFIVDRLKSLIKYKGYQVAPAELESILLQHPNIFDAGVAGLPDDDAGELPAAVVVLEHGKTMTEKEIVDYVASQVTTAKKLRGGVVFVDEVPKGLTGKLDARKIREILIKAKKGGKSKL
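Biochemical qHTS of compounds, final roughly 60 µM downward over six points, against 10 nM purified firefly luciferase using Km concentrations of substrates (10 uM D-luciferin, 10 uM ATP) in Tris acetate pH 7.5 buffer; luminescence output.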
Rab9 promoter act: activates the Rab9 promoter. Huh7 Rab9 promoter-luciferase reporter, luminescence, 24 h. Potency, µM (series often up to 9.22 µM), hits mostly activators. actives 2.8% (n = 320,000); also: nearly all actives have a fitted effect of over 60% in size
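Measured in stably transfected Huh7 cells bearing a Rab9 promoter–luciferase construct: 24 h compound treatment at 37 °C, followed by luminescence detection.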
Luc counter: counter-screen: inhibitors of Kinase-Glo firefly luciferase | AID 1379 | Q27757 | actives 0.28% (n = 200,000) | Kinase-Glo luciferase, ATP luminescence, 8 min | Potency, µM (doses to about 38.3 µM), most hits filed as inhibitors; also: nearly all actives have a fitted effect of over 60% in size
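Compounds were added to a substrate mix at pH 7.2 (50 mM imidazole, 10 uM ATP, within the enzyme's linear range), followed by Kinase-Glo detection reagent; luminescence was measured after 8 minutes at ambient temperature.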
SMN2 splice enh: increases expression of the SMN2 splice variant; Potency, µM (doses to about 46.1 µM), usual class: activators; HEK293 SMN2-luciferase splicing reporter, luminescence, 30-36 h; actives 2.8% (n = 210,000); also: nearly all actives have a fitted effect of over 55% in size
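HEK293 cells carry an SMN2 […]–luciferase reporter in which exon 7 inclusion puts luciferase in frame. Cells were plated 10-12 h before compound addition, then incubated 30-36 h at 37C. ONE-Glo luminescence was read; sodium butyrate at 4.5 mM final served as control.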
NPC1 prom act: activates the NPC1 promoter. actives 2.4% (n = 320,000). AID 485313. Potency, µM (titrated, usually from 9.22 µM), actives largely listed as activators. Huh7 NPC1 promoter luciferase reporter, 24 h; also: nearly all actives have a fitted effect of over 60% in size
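Luminescence from an NPC1 promoter-driven luciferase reporter in stably transfected Huh7 cells was measured after 24 h compound treatment at 37 °C, followed by 10 min ambient incubation with luciferase detection reagent.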
Numbers stand for hits; n = inactive; u = inconclusive; x = no result shown; [ ] = dose if it differs, or a comment. Calls follow the shape of the dose curve; as a rule, active = well fitted curve in the direction sought with a large enough effect; inconclusive = small, poorly fitted or top-dose-only effect, or another doubt; inactive = no such curve, though single readings can be large; an effect the other way counts as inactive or inconclusive.

SMILES | ELG1 genotox | FLuc modulator | Rab9 promoter act | Luc counter | SMN2 splice enh | NPC1 prom act
Cc1ccccc1NC1=CC(=O)CC(C)(C)C1 | n | n | n | n | n | n
CSc1ccc(-c2nnn(Cc3ccccn3)n2)cc1 | u | 12µM | 2.5µM | n | u | 4µM
CC(C)c1ccc(C2NC(=O)c3ccccc3O2)cc1 (configuration not stated) | u | 9.5µM | n | x | x | n
CC(C)OCCCNC(=O)CN1C(=O)c2ccccc2Sc2ncccc21 | x | n | x | x | x | x
Cc1c(C(=O)Nc2nc3ccccc3[nH]2)oc2ccccc12 | u | 3µM | 4µM | n | 10µM | u
COc1ccc(Cl)cc1S(=O)(=O)Nc1cccc(-c2ccc(N3CCOCC3)nn2)c1 | x | 19µM | x | x | x | x
CCOc1cccc(/C=N/NC(=O)c2ccc3c(c2)OCCO3)c1O | u | 2.4µM | n | x | x | n
CC1CCCN(C(=O)CNC(=O)c2sc3ccccc3c2Cl)C1 (configuration not stated) | u | 15µM | 2.5µM | x | x | u
COc1ccc2[nH]cc(CCNc3nc(-c4ccccc4CN(C)C)nc4ccccc34)c2c1 | x | x | x | n | n | x
C=C(C)Cn1cnc2c(oc3nc4c(cc32)CCCC4)c1=O | u | 21µM | 1.6µM | x | x | 2.5µM
Cc1ccc(Cn2nnc3c(=O)[nH]c(C4CCCN(S(=O)(=O)c5ccccc5)C4)nc32)cc1 (configuration not stated) | 20.6µM | n | n | n | n | n
CCOC(=O)c1sc(NC(=O)c2ccncc2)c(C#N)c1C | n | 10.7µM | n | n | n | n
O=C(Nc1ccncc1)C1COc2ccccc2O1 (configuration not stated) | n | n | n | n | x | n
CCn1c2ccccc2c2cc(NC(=O)COC(=O)c3ccc(NC(=O)CC#N)cc3)ccc21 | 23µM | n | n | x | x | n
COc1ccc(Nc2nc(Nc3ccc(OC)cc3OC)nc(N3CCOCC3)n2)c(OC)c1 | x | n | x | x | n | x
N#Cc1ccccc1OCC(=O)Nc1ccc2c(c1)OCCO2 | u | 9.53µM | 1.41µM | x | x | u
Cc1ccc(/C=C/C(=O)N2CCC(c3nc4ccccc4o3)CC2)cc1 | x | 10.7µM | x | x | x | x
Cc1cccc(NC(=O)c2ccc(COc3ccc4ccccc4c3)o2)n1 | n | u | n | n | x | n
COc1cccc(-c2noc(-c3cccnc3)n2)c1 | u | 5.36µM | 2.51µM | n | 20µM | 3.55µM
Cc1cccn2c(=O)c(C(=O)NCCc3ccc(Cl)cc3)cnc12 | x | 13µM | x | x | x | x
COc1ccc(-c2nnc(NC(=O)c3cccs3)s2)c(OC)c1 | u | u | n | x | x | n
Cc1ccccc1NC(=O)Cc1c(O)c2ccccc2[nH]c1=O | n | n | n | n | n | n
Cc1nc(NC(=O)C2CC2)sc1C(=O)Nc1ccccc1Cl | n | u | 2.5µM | x | x | 3.5µM
O=C(Nc1ccc(O)cc1)c1ccc(C(=O)c2ccccc2)o1 | n | 7.6µM | n | n | n | u
COc1ccc(-c2nnc(SCC#N)o2)cc1 | u | n | n | n | n | n
SMILES | ELG1 genotox | FLuc modulator | Rab9 promoter act | Luc counter | SMN2 splice enh | NPC1 prom act
CC(C)CN(CCNC(=O)CCN1N=C(c2ccccc2)CCC1=O)CC(C)C | x | n | x | x | x | x
Cc1nc2nc(C)c(NS(=O)(=O)c3ccc(F)cc3)c(=O)n2[nH]1 | x | n | x | x | n | x
COC(=O)c1ccc(NC(=O)Nc2ccc(OC)cc2)cc1 | n | n | n | n | n | n
CSc1nnc(-c2ccc([N+](=O)[O-])cc2)o1 | n | n | n | n | x | n
Cc1cc(NC(=O)c2noc3c2CCCC3)no1 | n | u | n | n | u | n
CN(C(=O)c1cc(-c2ccccc2O)on1)c1ccccc1 | x | u | x | x | n | x
CCN(CC)CCN(C(=O)c1ccc2c(c1)OCCO2)c1nc2cc3c(cc2s1)OCO3 | n | n | n | x | x | n
O=C(NNC1=NS(=O)(=O)c2ccccc21)c1ccc([N+](=O)[O-])cc1 | n | 1.5µM | n | x | x | u
CC(C)c1ccc(Nc2ncnc3c2nc2n3CCCC2)cc1 | x | 5.4µM | x | x | x | x
Cc1ccc(C)c(NC(=O)c2nc(-c3ccccc3)n(-c3ccccc3)n2)c1 | n | n | n | n | n | n
Cc1ccc(CNC(=O)CSc2ncc3c(n2)-c2cc(Cl)ccc2N(C)S3(=O)=O)cc1 | x | n | x | x | x | x
Cc1ccnc2nc(C(=O)Nc3ccc4c(c3)OCO4)nn12 | 2.6µM | 11µM | 1.6µM | 13µM | 11µM | 1.8µM
O=C(OCc1nc2ccccc2s1)c1cccc(N2C(=O)CCC2=O)c1 | n | u | n | n | n | n
CCOC(=O)c1cccc(Nc2c3c(nc4ccccc24)CCC3)c1 | x | n | x | x | n | x
COc1cc([C@@H]2c3cc4c(cc3[C@@H](O[C@@H]3O[C@H]5CO[C@@H](C)O[C@@H]5[C@@H](O)[C@H]3O)[C@@H]3COC(=O)[C@@H]23)OCO4)cc(OC)c1O | x | x | x | n | x | x
O=C(O)Cn1nc(-c2ccccc2)cc1-c1ccccc1 | n | n | n | x | x | n
c1ccc(N2CCN(c3nc4cc5c(cc4s3)OCCO5)CC2)cc1 | n | u | u | n | 10µM | u
CC(=O)/C(N=Nc1ccc2c(c1)OCO2)=C(\C)O | u | 21µM | 3.5µM | u | 14µM | 2.8µM
Cc1ccc2cc(C=O)c(N3CCOCC3)nc2c1C | n | u | n | x | x | n
COc1ccc(/C=N/Nc2nc(-c3ccc(C)cc3)c(NC(C)=O)s2)cc1 | n | 5.36µM | n | x | x | n
CCC(CO)Nc1ncnc2c1cnn2-c1ccc(Cl)cc1 (configuration not stated) | u | 1.7µM | 0.32µM | n | u | 0.45µM
Nc1c(C(=O)Nc2ccc(C(F)(F)F)cc2)sc2nc(-c3cccs3)ccc12 | x | n | x | x | n | x
COc1ccc2cc(-c3ccccc3F)ncc2c1 | u | 0.95µM | u | x | x | 1.4µM
O=C(/C=C/c1ccccc1)c1ccc2c3c(cccc13)CC2 | u | 12µM | n | x | x | n
Nc1c(S(=O)(=O)O)cc(Nc2cccc(S(N)(=O)=O)c2)c2c1C(=O)c1ccccc1C2=O | x | x | x | n[7.66 µM] | n[9.22 µM] | x
CCOc1ccccc1CNC(=O)c1cn(-c2ccc(OC)cc2)c(=O)c2ccccc12 | x | 9.5µM | x | x | x | x
Cc1ccc(Cl)cc1N1CCN(C(=O)COc2cc(=O)n(C)c3ccccc23)CC1 | x | n | x | x | n | x
Cc1ccccc1-n1c(C)cc(/C=C(\C#N)C(=O)NCC2CCCO2)c1C (configuration not stated) | 10µM | 0.95µM | u | n | n | n
